Measurements taken from PubChem BioAssay.
The source made the active and inactive calls.

How the values were obtained:
[1] = binders of probe aFSTL3 on microarray, primary screen, stem cell growth factor project, biochemical, small-molecule microarray, fluorescence 635/667 (AID 1064); conditions: higher = more signal;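 note: measures binding of the biotinylated anti-FSTL3 antibody to printed compounds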
[2] = binders from COS7 lysate, DM2A8 probe, primary screen, torsin A project, cell lysate, small-molecule microarray, fluorescence 635/667 (AID 1065); conditions: higher = more signal, COS7 lysate expressing mutant human TOR1A
[3] = binders of probe aFGF2 on microarray, primary screen, stem cell growth factor project, biochemical, small-molecule microarray, fluorescence 635/667 (AID 1067); conditions: higher = more signal;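 note: measures binding of biotinylated aFGF2 protein to printed compounds on slides; z-score merges feature fluorescence and signal-to-noise across triplicate slides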
[4] = binders of probe aFGF10 on microarray, primary screen, stem cell growth factor project, biochemical, small-molecule microarray, fluorescence 635/667 (AID 1071); conditions: higher = more signal;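 note: score merges 667 nm spot intensity and signal to noise from triplicate slides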
[5] = target: Neurogenic locus notch homolog protein 2 (Homo sapiens) (UniProt Q04721); test: Notch2 binders on small-molecule microarrays, primary screen, biochemical, small-molecule microarray, 635 nm fluorescence, stem cell growth factors (AID 1073); conditions: Notch2 binding, higher = more signal
[6] = target: Pro-neuregulin-1, membrane-bound isoform (Homo sapiens) (UniProt Q02297); test: NRG1 binders on small-molecule microarrays, primary screen, psychiatric disease protein project, biochemical, small-molecule microarray, fluorescence 635/667 (AID 1075); conditions: NRG1 binding, 635 nm fluorescence, higher = more signal;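 note: score combines 667 nm spot fluorescence with signal to noise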
[7] = tested on: Neuregulin-1 EGF-like domain; test: binders of neuregulin-1 EGF-like domain, primary screen, biochemical, small-molecule microarray, 635 nm fluorescence (AID 1081); conditions: small-molecule microarray binding, higher = more signal;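 note: binding of the protein to compounds printed on small-molecule microarray slides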
[8] = FRG1 promoter luciferase signal modulators, primary screen, FRG1 inhibition for FSHD, cell-based, C2C12 myotubes, firefly/Renilla luciferase, luminescence (AID 1084); conditions: higher = more signal, called active from +8 up or from −8 down
[9] = binders of probe aFST on microarray, primary screen, stem cell growth factor project, biochemical, small-molecule microarray, fluorescence 635/667 (AID 1086); conditions: higher = more signal;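 note: score merges 667 nm fluorescence with signal-to-noise of each printed compound spot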
[10] = binders of probe aHhip on microarray, primary screen, stem cell growth factor project, biochemical, small-molecule microarray, fluorescence 635/667 (AID 1087); conditions: higher = more signal;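 note: score merges spot fluorescence at 667nm with spot signal to noise ratio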
[11] = tested on: PRMT1 (protein arginine N-methyltransferase 1); test: PRMT1 binders on small-molecule microarrays, primary screen, biochemical, small-molecule microarray, 635 nm fluorescence (AID 1088); conditions: small-molecule microarray binding, higher = more signal;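 note: binding of Prmt1 protein to compounds spotted on small-molecule microarray slides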
[12] = yeast growth modulation, basal conditions, primary screen, YJM789 clinical isolate, OD600, 24 h (AID 1089);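 note: growth of clinical yeast isolate S. cerevisiae YJM 789 seeded 1000 cells per well; test concentration not given here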; conditions: S. cerevisiae YJM789 growth, higher = more signal, called active from +8 up or from −8 down
[13] = fission yeast growth modulation, primary screen, strain 972, OD600, 24 h, no modulator (AID 1090);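 note: basal condition with compound alone and no growth modifier present; test concentration not given here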; conditions: S. pombe 972 growth, higher = more signal, called active from +8 up or from −8 down
[14] = S. cerevisiae growth modulation with rapamycin, primary screen, strain BY4716, OD600, 96 h (AID 1091); conditions: higher = more signal, called active from +8 up or from −8 down; note: test concentration not given here
[15] = target: Torsin-1A-interacting protein 2 (Homo sapiens) (UniProt Q8NFQ8); test: LULL1 binders on small-molecule microarray, primary screen, cell lysate, human LULL1 lysate, 635/667 nm fluorescence (AID 1092); conditions: hLULL1 lysate binding, 635 nm fluorescence, higher = more signal;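 note: probe is lysate of COS7 cells overexpressing human LULL1; score merges per-feature 667 nm fluorescence with signal-to-noise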
[16] = E. coli growth modulation, two-sided OD650, primary screen, E. coli filamentation project, strain DRC41, 24 h (AID 1093); conditions: OD650, 24 h, higher = more signal, called active from +8 up or from −8 down;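 note: MC1000 strain lacking acrAB efflux and sulA so SOS filamentation is blocked; test concentration not given here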
[17] = small-molecule microarray binders of probe aLefty2, primary screen, biochemical, biotinylated probe, 635/667 nm fluorescence (AID 1094); conditions: higher = more signal;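 note: score merges spot fluorescence near 667 nm with spot signal-to-noise ratio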
[18] = tested on: Noggin (protein binding on small-molecule microarray); test: Noggin binders on small-molecule microarray, primary screen, biochemical, 635/667 nm fluorescence (AID 1095); conditions: 635 nm fluorescence, higher = more signal;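 note: score merges 667 nm feature fluorescence with signal to noise over triplicate slides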
[19] = target: Neurogenic locus notch homolog protein 3 (Homo sapiens) (UniProt Q9UM47); test: NOTCH3 binders on small-molecule microarray, primary screen, biochemical, 635/667 nm fluorescence (AID 1096); conditions: NOTCH3 binding, 635 nm fluorescence, higher = more signal
[20] = small-molecule microarray binders of probe aEGFR, primary screen, biochemical, biotinylated probe, 635/667 nm fluorescence (AID 1097); conditions: higher = more signal;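 note: probe is a biotinylated anti-EGFR antibody binding compounds printed on slides; score combines fluorescence near 667 nm and signal to noise of each spot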

Pro-neuregulin-1, membrane-bound isoform (Homo sapiens), sequence (Q02297 whole entry, looked up, the tested form may be a part, canonical isoform): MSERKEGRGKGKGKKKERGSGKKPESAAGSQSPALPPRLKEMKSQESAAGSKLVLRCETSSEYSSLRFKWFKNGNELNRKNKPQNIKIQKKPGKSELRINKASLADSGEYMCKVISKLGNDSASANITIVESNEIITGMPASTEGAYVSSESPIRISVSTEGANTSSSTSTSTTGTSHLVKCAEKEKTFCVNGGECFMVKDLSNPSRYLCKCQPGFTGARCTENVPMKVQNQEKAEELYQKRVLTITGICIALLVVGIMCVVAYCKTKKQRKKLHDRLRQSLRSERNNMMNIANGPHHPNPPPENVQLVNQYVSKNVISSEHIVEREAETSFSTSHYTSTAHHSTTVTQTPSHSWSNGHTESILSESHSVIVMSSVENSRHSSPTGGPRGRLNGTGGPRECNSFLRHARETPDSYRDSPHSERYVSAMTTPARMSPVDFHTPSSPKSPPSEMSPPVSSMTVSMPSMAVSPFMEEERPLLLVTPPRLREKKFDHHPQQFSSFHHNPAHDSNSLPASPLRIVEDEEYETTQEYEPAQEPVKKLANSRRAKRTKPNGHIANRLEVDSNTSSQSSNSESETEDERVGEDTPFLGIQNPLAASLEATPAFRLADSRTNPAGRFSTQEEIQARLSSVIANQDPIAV
Torsin-1A-interacting protein 2 (Homo sapiens), sequence (Q8NFQ8 whole entry, looked up): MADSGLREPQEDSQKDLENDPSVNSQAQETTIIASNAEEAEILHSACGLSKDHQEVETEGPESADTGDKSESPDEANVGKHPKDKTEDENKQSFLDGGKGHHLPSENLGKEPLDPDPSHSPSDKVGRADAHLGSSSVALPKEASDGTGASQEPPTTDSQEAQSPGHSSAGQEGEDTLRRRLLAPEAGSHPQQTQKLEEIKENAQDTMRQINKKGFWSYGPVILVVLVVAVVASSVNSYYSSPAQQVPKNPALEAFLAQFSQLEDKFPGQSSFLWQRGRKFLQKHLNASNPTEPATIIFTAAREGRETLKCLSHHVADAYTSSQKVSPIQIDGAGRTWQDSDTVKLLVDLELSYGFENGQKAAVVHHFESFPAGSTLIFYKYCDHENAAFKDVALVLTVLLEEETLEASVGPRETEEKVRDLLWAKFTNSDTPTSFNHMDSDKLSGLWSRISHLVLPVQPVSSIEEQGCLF
Neurogenic locus notch homolog protein 2 (Homo sapiens), sequence (Q04721 whole entry, looked up, canonical isoform): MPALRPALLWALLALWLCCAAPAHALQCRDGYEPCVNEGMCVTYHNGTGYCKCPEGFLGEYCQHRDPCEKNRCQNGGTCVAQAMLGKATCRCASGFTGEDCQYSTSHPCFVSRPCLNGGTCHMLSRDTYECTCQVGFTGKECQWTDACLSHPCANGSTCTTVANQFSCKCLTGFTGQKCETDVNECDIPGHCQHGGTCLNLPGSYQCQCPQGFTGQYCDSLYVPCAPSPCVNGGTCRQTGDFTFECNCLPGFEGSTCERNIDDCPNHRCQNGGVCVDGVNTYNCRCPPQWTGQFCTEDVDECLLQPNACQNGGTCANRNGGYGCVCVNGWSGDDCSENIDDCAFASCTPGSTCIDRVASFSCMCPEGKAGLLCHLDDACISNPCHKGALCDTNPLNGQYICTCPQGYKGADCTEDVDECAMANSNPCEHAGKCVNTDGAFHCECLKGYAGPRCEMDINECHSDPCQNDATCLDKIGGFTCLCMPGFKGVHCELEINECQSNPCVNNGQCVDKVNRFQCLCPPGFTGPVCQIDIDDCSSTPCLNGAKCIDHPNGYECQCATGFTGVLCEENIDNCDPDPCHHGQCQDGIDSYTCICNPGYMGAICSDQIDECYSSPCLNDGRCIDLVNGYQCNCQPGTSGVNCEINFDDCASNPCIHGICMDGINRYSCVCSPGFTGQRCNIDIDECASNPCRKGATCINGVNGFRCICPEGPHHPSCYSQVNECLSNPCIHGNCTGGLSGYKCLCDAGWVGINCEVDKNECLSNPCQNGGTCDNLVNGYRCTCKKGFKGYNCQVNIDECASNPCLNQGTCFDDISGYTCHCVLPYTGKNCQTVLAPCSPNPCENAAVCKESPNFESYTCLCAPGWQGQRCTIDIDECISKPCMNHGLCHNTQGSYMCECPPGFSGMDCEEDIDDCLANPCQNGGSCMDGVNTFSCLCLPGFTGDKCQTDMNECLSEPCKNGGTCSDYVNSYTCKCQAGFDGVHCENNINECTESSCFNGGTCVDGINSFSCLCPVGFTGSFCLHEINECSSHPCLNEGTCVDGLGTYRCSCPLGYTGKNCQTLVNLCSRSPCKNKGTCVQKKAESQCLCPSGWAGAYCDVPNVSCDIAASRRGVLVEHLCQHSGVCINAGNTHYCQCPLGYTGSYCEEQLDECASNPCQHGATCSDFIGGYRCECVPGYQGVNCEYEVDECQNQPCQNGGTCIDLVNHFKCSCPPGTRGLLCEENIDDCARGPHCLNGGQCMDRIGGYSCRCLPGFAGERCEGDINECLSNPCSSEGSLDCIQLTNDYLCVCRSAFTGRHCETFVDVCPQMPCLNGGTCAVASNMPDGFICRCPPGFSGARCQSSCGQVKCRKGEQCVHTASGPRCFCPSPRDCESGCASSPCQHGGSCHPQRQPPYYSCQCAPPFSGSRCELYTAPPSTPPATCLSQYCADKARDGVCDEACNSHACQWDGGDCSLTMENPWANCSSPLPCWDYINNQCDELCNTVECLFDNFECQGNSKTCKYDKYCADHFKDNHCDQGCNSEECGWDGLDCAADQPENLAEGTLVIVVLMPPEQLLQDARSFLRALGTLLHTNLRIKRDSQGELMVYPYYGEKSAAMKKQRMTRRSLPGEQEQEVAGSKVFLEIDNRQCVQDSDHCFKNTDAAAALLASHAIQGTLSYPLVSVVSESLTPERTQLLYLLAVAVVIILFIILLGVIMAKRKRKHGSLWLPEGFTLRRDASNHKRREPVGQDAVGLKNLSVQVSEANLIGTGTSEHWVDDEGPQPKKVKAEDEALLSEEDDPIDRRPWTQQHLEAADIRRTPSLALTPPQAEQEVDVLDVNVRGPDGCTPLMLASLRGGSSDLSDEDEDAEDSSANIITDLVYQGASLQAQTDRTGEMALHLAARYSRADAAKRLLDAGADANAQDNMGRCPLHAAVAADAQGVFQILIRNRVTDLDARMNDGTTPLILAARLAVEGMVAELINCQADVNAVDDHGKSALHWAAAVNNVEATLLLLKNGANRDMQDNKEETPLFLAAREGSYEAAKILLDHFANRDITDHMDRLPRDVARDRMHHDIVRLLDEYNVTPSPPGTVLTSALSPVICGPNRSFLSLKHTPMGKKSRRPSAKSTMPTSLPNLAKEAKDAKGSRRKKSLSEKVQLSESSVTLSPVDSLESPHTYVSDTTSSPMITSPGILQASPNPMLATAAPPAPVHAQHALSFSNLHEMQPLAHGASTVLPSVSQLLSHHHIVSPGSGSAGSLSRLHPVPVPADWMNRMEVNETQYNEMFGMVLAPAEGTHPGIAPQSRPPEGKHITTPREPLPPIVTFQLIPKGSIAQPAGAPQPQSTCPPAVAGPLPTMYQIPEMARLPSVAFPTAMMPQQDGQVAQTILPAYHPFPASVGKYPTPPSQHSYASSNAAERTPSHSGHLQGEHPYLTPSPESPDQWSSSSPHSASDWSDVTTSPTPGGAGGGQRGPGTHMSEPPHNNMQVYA

Compound	composite z-score [1]	composite z-score [2]	composite z-score [3]	composite z-score [4]	composite z-score [5]	composite z-score [6]	composite z-score [7]	z-score [8]	composite z-score [9]	composite z-score [10]	composite z-score [11]	z-score [12]	z-score [13]	z-score [14]	composite z-score [15]	z-score [16]	composite z-score [17]	composite z-score [18]	composite z-score [19]	composite z-score [20]
CO[C@H]1O[C@H](CO)[C@@H](OC(=O)Nc2ccccc2)[C@H](OC(=O)Nc2ccc3c(c2)OCO3)[C@@H]1OC(=O)Nc1ccc2c(c1)OCO2	0.304	1.66	-0.0784	0.158	0.288	1.77	1.29	2.25 (inactive)	0.474	-0.191	1.53	0.058 (inactive)	-0.1 (inactive)	3.14 (inactive)	2.62	1.67 (inactive)	-0.0591	-0.0087	0.845	-0.117
CCOC(=O)C[C@H]1[C@H](OC(=O)c2ccccc2-c2ccccc2)[C@@H](NC(=O)c2ccc(-c3ccccc3)cc2)c2cc(OCCCO)ccc2N1C(=O)Cc1ccc(OC)cc1	-0.191	-0.0021	-0.0642	0.389	0.212	-0.109	0.373	0.524 (inactive)	0.437	-0.0346	0.362	-0.39 (inactive)	-0.826 (inactive)	0.27 (inactive)	0.775	-0.857 (inactive)	-0.0435	0.19	0.266	0.0651
COC(=O)Cn1c(C(=O)N2CCCC2)cc2c1C[C@H]1CN(C(=O)c3ccccc3)[C@@](Cc3ccccc3)(C(=O)OC)[C@@H]21	0.0841	-0.0841	0.0915	0.381	1.56	1.96	1.17	1.07 (inactive)	0.76	-0.119	-0.257	0.316 (inactive)	1.23 (inactive)	0.651 (inactive)	2.52	0.214 (inactive)	0.302	-0.455	0.74	0.168
C[C@@H]1CC[C@H]2C(=O)N3[C@@H](CC[C@@H](C)[C@@H]3c3cccc(N4CCOCC4)c3)C(=O)N2[C@H]1c1cccc(Br)c1	-0.0356	0.237	-0.108	0.528	0.263	0.942	0.987	-0.649 (inactive)	0.166	0.0373	0.969	-0.586 (inactive)	-3.26 (inactive)	-1.19 (inactive)	1.6	0.732 (inactive)	0.075	0.964	0.981	0.161
CN(C)C(=O)[C@@]1(Cc2ccccc2N=[N+]=[N-])N=C(c2ccc(OCCCO)cc2)O[C@H]1c1ccccc1CN=[N+]=[N-]	0.832	2.05	0.0914	0.665	1.56	1.56	1.23	-2.27 (inactive)	0.961	0.0274	1.56	-1.92 (inactive)	-1.62 (inactive)	1.62 (inactive)	3.57	0.859 (inactive)	0.839	1.35	1.06	0.355
CC(C)(C)OC(=O)CC[C@]1(C(=O)NCCN2CCOCC2)N=C(c2ccc(OCCCO)cc2)O[C@H]1c1ccccc1CN=[N+]=[N-]	0.182	1.16	0.0402	0.07	1.24	1.73	1.42	2.72 (inactive)	0.278	-0.0672	0.82	-1.29 (inactive)	-0.981 (inactive)	-1.35 (inactive)	3.06	1.71 (inactive)	-0.0384	-0.541	0.343	0.0074
CN1C2C=C(c3ccc(CO)cc3)C(C3C(=O)N(C(N)=O)C(=O)C32)C1c1cccs1 (stereo not given)	0.631	0.056	-0.0566	0.0657	-0.458	0.839	1.27	1.02 (inactive)	-0.221	-0.0645	0.4	0.697 (inactive)	-1.74 (inactive)	1.21 (inactive)	0.813	1.22 (inactive)	-0.0774	0.198	-0.25	-0.0798
COc1ccc([Si](C)(C)[C@H]2[C@H](CC(=O)N3Cc4ccccc4C[C@H]3CO)O[C@@]3(C(=O)N(Cc4cccc(N5CCOC5=O)c4)c4ccccc43)[C@@H]2C)cc1	0.0766	0.882	-0.128	0.157	0.123	0.676	0.95	-2.72 (inactive)	0.158	-0.264	1.34	-0.541 (inactive)	0.319 (inactive)	0.18 (inactive)	0.662	1.4 (inactive)	0.0939	1.22	0.932	-0.0169
CO[C@H]1COC(=O)CC=C[C@@H](C)COC(=O)[C@@H](C)NC(=O)CC=C[C@@H]1C	-1.1	2.24	-0.138	-0.248	-0.604	-0.907	-0.228	-1.88 (inactive)	0.219	0.0274	1.53	-3.75 (inactive)	-2.87 (inactive)	-2.71 (inactive)	-0.55	-0.288 (inactive)	-0.179	1.83	0.473	-0.0243
CCCCCCc1nc(-c2cc(C)c(OC)c(C)c2)cc2c1[Si](C(C)C)(C(C)C)O[C@H]2c1ccccc1	-0.315	-0.397	-0.14	-0.324	-0.209	-0.626	-1.04	0.119 (inactive)	0.0223	0.0505	-0.118	0.955 (inactive)	0.659 (inactive)	-0.558 (inactive)	-0.685	-0.54 (inactive)	-0.107	-0.346	-0.496	-0.168
